Assay outcomes: PubChem, National Center for Advancing Translational Sciences (NCATS)
Compounds with a hit are over-represented: about 9.9% of the library has one in this group of screens.
SW480 rerep: DNA re-replication induction in SW480 cells; SW480 DNA re-replication, Hoechst DNA content imaging, 48 h; Potency, µM (doses to about 46.1 µM), without a hit: at the highest dose re-replication activation, most hits filed as activators; 1.8% of 340,000 active; AID 624297; note: potency is the fitted concentration of half-maximal effect; % of control where 0% means no effect; nearly all actives have a fitted effect of over 55% in size
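Compounds, transferred as 23 nL by pin tool, were incubated with cells for 48 hr; DNA content per nucleus was then quantified by Hoechst staining and fluorescence plate imaging.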
IL-1B inflam inh: blocks inflammasome-driven IL-1 beta release. 4.7% of 360,000 active. AID 743279. activity change, % at 57.5 µM. THP-1 LPS/ATP IL-1B secretion, AlphaLISA, 16 h; hits give low values; in the data active = activity change below about -50%; inconclusive = mostly about -30% to -49%; note: % is set by controls: 0 for no effect and ±100 for the full control effect
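Secreted IL-1B measured by AlphaLISA bead assay after 16 h compound exposure of THP-1 cells; compounds (final up to 57.5 uM) added 1 h before LPS (250 ng/mL) and ATP (1.25 mM) stimulation; lower signal means less secretion.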
KB-V1 cytotox: KB-V1 MDR subline cytotoxicity | KB-V1 MDR cells viability, CellTiter-Glo, 72 h | Potency, µM (doses to about 46.1 µM), usual class: cytotoxic | 3.4% of 400,000 active | AID 1347076; note: potency is the fitted concentration of half-maximal effect; % is set by controls: 0 for no effect and ±100 for the full control effect; nearly all actives have a fitted effect of over 60% in size
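KB-V1 cells (P-gp-expressing MDR subline of KB-3-1) in phenol-red-free DMEM with 10% FBS were exposed to library compounds over a concentration series for 72 h at 37 degrees C. Viability read by CellTiter-Glo luminescence; concentration-effect curves fitted after normalization.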
MCF10A rereplic: DNA re-replication induction in MCF 10a cells | MCF 10A DNA re-replication, Hoechst nuclear intensity, 48 h | Potency, µM (series often up to 46.1 µM), for the others: top-dose activity, positive = re-replication, most hits filed as activators | 2.9% of 350,000 active | AID 624296; note: potency is the fitted concentration of half-maximal effect; % of control where 0% means no effect; nearly all actives have a fitted effect of over 50% in size
KB-3-1 tox: kills parental KB-3-1 adenocarcinoma cells | 1.4% of 400,000 active | KB-3-1 viability, CellTiter-Glo ATP luminescence, 72 h | Potency, µM (titrated, usually from 46.1 µM), usual class: cytotoxic; note: potency is the fitted concentration of half-maximal effect; % is set by controls: 0 for no effect and ±100 for the full control effect; nearly all actives have a fitted effect of over 60% in size
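Cells are dispensed, compounds pinned in, plates held at 37 °C for 72 h, then CellTiter-Glo is added and luminescence read after 10 minutes. Cell line: parental KB-3-1 in phenol-red-free DMEM, 10% FBS.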
The depositor's hits bear a star; i = inactive; u = inconclusive; x = no result given. Unless noted, calls come from the whole dose curve; as a rule, active = well fitted curve in the direction sought with a large enough effect; inconclusive = small, poorly fitted or top-dose-only effect, or another doubt; inactive = no such curve, though single readings can be large; an effect the other way counts as inactive or inconclusive.

SMILES | SW480 rerep | IL-1B inflam inh | KB-V1 cytotox | MCF10A rereplic | KB-3-1 tox
Cc1c(-c2n[nH]c(=S)n2-c2ccc(C(F)(F)F)cc2)nnn1-c1ccccc1 | 1% | 4 | 23µM* | 13% | i
COC(=O)c1ccc(C(=O)OC)c(NC(=S)N2CCCC(C)C2)c1 (stereo not drawn) | u | -1 | 18µM* | -91% | i
COC(=O)c1ccccc1NC(=O)CNC(=O)c1ccc(OC)c(OC)c1 | -15% | -1 | i | -4% | i
O=C(C1CCCN(C2CC(=O)N(c3ccc(Cl)cc3)C2=O)C1)N1CCCC1 (stereo not drawn) | -30% | i | i | -5% | i
CCOC(=O)c1cnc2c(ccc3ccccc32)c1Nc1ccccc1OC | x | x | i | x | u
COC(=O)c1ccc2c(=O)n(CC3CCCO3)c(SCC(=O)Nc3ccc(OC)cc3OC)nc2c1 (stereo not drawn) | -1% | 32 | i | 1% | i
O=C(Nc1cccc(S(=O)(=O)N2CCCC2)c1)c1ccccc1OC(F)F | -2% | -9 | u | 16% | i
CC(C)n1c2ccccc2c2nc3ccccc3nc21 | u | -7 | i | 23µM* | i
O=[N+]([O-])c1cc(-c2nc(-c3ccccc3)no2)ccc1N1CCN(c2ccccc2)CC1 | x | x | i | x | i
CCOc1ccc(NC(=O)CN2CCSc3ccc(S(=O)(=O)N4CCCC4)cc32)cc1 | x | x | 10µM* | x | u
O=c1cc(CN2CCN(Cc3ccc(F)cc3)C(CCO)C2)[nH]c2ccccc12 (stereo not drawn) | 2% | 18 | u | 0% | i
COc1cccc(CNS(=O)(=O)c2ccc3c(c2)CC(C)N3C(=O)C2CC2)c1 (stereo not drawn) | u | 2 | u | 3% | i
COc1ccc(S(=O)(=O)N2CCN(CC(=O)N3CCc4ccccc4C3)CC2)cc1OC | 2% | -13 | i | 12% | i
CCOc1ccc(C2C(=O)N(C3CCCCC3)CC(=O)N2CC2CCCO2)cc1OC (stereo not drawn) | 1% | 11 | 18µM* | -2% | i
COc1ccc2occ(CC(=O)Nc3ccc(S(=O)(=O)Nc4nc(C)cc(C)n4)cc3)c2c1 | x | x | i | x | i
CCCn1c(=N)c(C(=O)NCC2CCCO2)cc2c(=O)n3cccc(C)c3nc21 (stereo not drawn) | u | u | i | 12µM* | 21µM*
CCCCn1nnnc1C(c1ccnc2ccccc12)N1CCN(C/C=C/c2ccccc2)CC1 (stereo not drawn) | x | -16 | i | x | i
N#CC1=C(N)Oc2n[nH]c(-c3cccs3)c2C1C1C=CCCC1 (stereo not drawn) | 3% | -94* | i | 11% | i
CCCN(CCO)C1CCN(CCc2ccccc2)CC1 | u | -1 | i | -2% | i
O=C(/C=C/c1cccs1)Nc1cccc([S+](=O)([O-])Nc2ccccc2F)c1 | x | x | i | x | i
CN(C)CCCN(C(=O)c1ccc(S(=O)(=O)N2CCc3ccccc32)cc1)c1nc2ccc(F)cc2s1 | u | -81* | i | 6% | i
COC(=O)[C@]12CCCCC=C1N(Cc1cccc3ccccc13)C(=O)[C@H](CC(=O)NCCC(C)C)C2 | x | -16 | 18µM* | x | u
O=C(C1=C[C@@H](c2ccc(Br)cc2)C[C@@H](OCCCCO)O1)N1CCN(Cc2ccccc2)CC1 | 0% | -6 | i | u | u
O=C(COc1cc(F)ccc1[N+](=O)[O-])NCCCc1ccccc1 | u | -22 | i | 0% | i
Cc1cc(NC(=O)CN2CCOCC2)n(-c2nc3ccccc3s2)n1 | 10% | -8 | u | 15µM* | i
SMILES | SW480 rerep | IL-1B inflam inh | KB-V1 cytotox | MCF10A rereplic | KB-3-1 tox
Cn1c(=O)c2c(ncn2CCCc2ccccc2)n(C)c1=O | -9% | 14 | 15µM* | 0% | u
CC(C)NC(=O)c1c(O)c2ccccc2[nH]c1=O | -4% | u | i | -4% | u
Cc1ccc2nc(N(CCCN(C)C)C(=O)c3ccc(S(=O)(=O)N4CCOCC4)cc3)sc2c1 | -1% | -13 | i | -32% | i
COc1ccc(Cl)cc1NC(=S)NC1CCCC1 | 18% | 0 | i | -1% | u
CCOC(=O)C1(CCOc2ccccc2)CCN(Cc2cnc(C)[nH]2)CC1 | 1% | -94* | i | 20% | i
C=CCNC(=O)/C(C#N)=C/c1c(N2CCN(c3cccc(Cl)c3)CC2)nc2c(C)cccn2c1=O | 4% | -5 | u | 21µM* | i
COCCNC(=O)c1cn(C)c2ccc(S(=O)(=O)N3CCCCC3)cc2c1=O | -8% | 6 | i | 21% | 23µM*
COc1ccc(-c2noc(C3CCCN(C(=O)c4ccc(C)cc4)C3)n2)cc1 (stereo not drawn) | 19% | -70* | i | 16% | i
Cc1ccc(N(C(=O)c2sc(C)nc2C)C(C(=O)NCc2ccco2)c2ccccc2)cc1 (stereo not drawn) | -17% | -54* | i | 5% | i
CC(C)(C)c1ccc(C(=O)Nc2onc3c2CCCC3)cc1 | x | x | i | x | i
COc1ccc(N2CCN(C(=O)CN(CCc3ccccc3)S(C)(=O)=O)CC2)cc1 | 11% | -28 | u | 14% | i
COc1ccc(S(=O)(=O)NCc2ccccn2)cc1NC(=O)c1ccccc1 | 9.2µM* | 33 | u | 21µM* | 13µM*
CCC(=O)NC1=C(Cl)C(=O)C(NC(=O)CC)=C(Cl)C1=O | 13% | -86* | i | u | i
Cc1ccc(CNCC(O)(c2ccc(F)cc2)c2ccc(F)cc2)cc1 | u | -16 | i | u | i
Cc1ccc(C)c(OCCC(=O)Nc2cc(S(=O)(=O)N3CCCCC3)ccc2C)c1 | -1% | -25 | i | u | i
Cc1ccc(S(=O)(=O)NC(=O)Nc2ccc(N(C)C)cc2)cc1 | 7.3µM* | -80* | i | 19% | u
CC(C)(C)Cc1c(-c2ccccc2)nc2ccc(Cl)cn12 | x | 58 | i | x | i
CN(C)S(=O)(=O)c1cccc(NC(=O)CSc2cccc3cccnc23)c1 | u | -105* | u | u | u
O=C(CN(Cc1ccccc1)C(=O)CCl)c1cccc(Br)c1 | u | -98* | i | u | u
CCOC(=O)c1[nH]c2ccccc2c1NC(=O)c1cc(OCC)c(OCC)c(OCC)c1 | x | x | i | x | i
CC(=O)c1sc(NC(=O)C(C)Oc2ccc3c(C)cc(=O)oc3c2)nc1C (stereo not drawn) | 2% | i | u | -9% | i
